SmPrx2 inh = blocks S. mansoni peroxiredoxin 2 enzymatic activity; S. mansoni Prx2 activity coupled to TGR/GSH (TGR is thioredoxin glutathione reductase), NADPH fluorescence loss, qHTS; Potency, µM; 65,000 compounds, 0.07% hits
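Prx2 activity was followed as the loss of NADPH fluorescence (ex 365/em 450 nm), read every 30 sec for 8 min after H2O2 start. The enzyme mix (50 nM Prx2, 25 nM TGR, GSH, NADPH; pH 7.4 phosphate buffer) was incubated with compound for 15 min at room temperature first.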
AmpC inh no det = AmpC beta-lactamase inhibition, detergent-free assay | P00811 | AmpC nitrocefin hydrolysis, absorbance 480 nm, no detergent | Potency, µM (series often up to 28.7 µM) | 71,000 compounds, 1.8% hits
Target sequence (P00811 whole entry, looked up): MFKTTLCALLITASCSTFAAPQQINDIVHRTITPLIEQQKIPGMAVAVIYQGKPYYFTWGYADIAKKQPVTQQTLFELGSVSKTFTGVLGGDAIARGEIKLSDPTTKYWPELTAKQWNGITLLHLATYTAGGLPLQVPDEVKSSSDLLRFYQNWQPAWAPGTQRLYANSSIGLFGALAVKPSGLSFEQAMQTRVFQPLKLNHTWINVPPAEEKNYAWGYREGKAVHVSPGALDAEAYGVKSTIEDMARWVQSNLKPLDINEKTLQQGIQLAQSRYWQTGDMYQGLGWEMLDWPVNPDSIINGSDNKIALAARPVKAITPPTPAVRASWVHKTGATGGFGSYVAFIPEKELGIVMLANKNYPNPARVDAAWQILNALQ
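Enzyme, pH 7.0 phosphate. Compound titrations were pre-incubated with AmpC for 15 min at room temperature before nitrocefin (stock 800 uM) addition; product formation was recorded at 480 nm every 20 s for 4 min.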
Anthrax LT inh = blocks cellular internalization of anthrax lethal toxin. 70,000 compounds, 0.67% hits. AID 912. Cells, anthrax lethal toxin internalization, FRET ratio (460/530). Potency, µM (doses to about 40 µM), actives largely listed as inhibitors; note: nearly all actives have a fitted effect of over 50% in size
AmpC inh det = AmpC beta-lactamase inhibition, detergent assay | purified AmpC, nitrocefin hydrolysis with detergent | Potency, µM (highest dose often 28.7 µM) | 71,000 compounds, 0.09% hits | AID 584; active = well fitted curve in the direction sought with a large enough effect; inconclusive = small, poorly fitted or top-dose-only effect
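E. coli AmpC (5.3 nM) in 20 mM phosphate pH 7.0 with 0.01% Triton X-100, preincubated 15 min RT with compound; nitrocefin (2 uL of 800 uM stock) hydrolysis followed by 480 nm absorbance every 20 s over 4 min.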
Of the large screens only hits and unclear results are named; the others gave an inactive call; ! = a repeat was not active; [ ] = another dose, or the depositor's remark. Most compounds without a hit are left out; they make up all but 2.4% or so of the library. Unless noted, calls come from the whole dose curve.

O=C(CC1Sc2ncnn2C1=O)Nc1ccc(Br)cc1 (centres undefined)	AmpC inh no det 5µM, Anthrax LT inh inconclusive
Cc1ccc(C(=O)[C@@H]2[C@@H]3[C@@H](C(=O)[C@@H]4OC[C@H]3O4)[C@@H]3C=Cc4ccccc4N23)cc1	Anthrax LT inh inconclusive
COC(=O)[C@@H](NC(=O)c1cc(-c2ccccc2)nc2ccccc12)c1ccccc1	none (no result: Anthrax LT inh)
O=C(CSc1nnc2c(n1)[nH]c1ccc(F)cc12)OCc1ccccc1	AmpC inh no det 10µM
Cc1ccc(-c2nc(CS(=O)CC(=O)NCCN(CC(C)C)CC(C)C)c(C)o2)cc1 (centres undefined)	none
COc1ccc(Cc2nc(-c3cccs3)no2)cc1OC	AmpC inh no det 4µM[single pt active]
Cc1cccc(C)c1OCC(O)Cn1ccnc1C (centres undefined)	AmpC inh no det 3.98µM[single pt active]
Brc1ccccc1CN1CCC(N2CCCCC2)CC1	Anthrax LT inh 10µM (no result: SmPrx2 inh)
NC(=O)CI	SmPrx2 inh inconclusive, AmpC inh no det 13µM
C[N+](C)(C)CCN(Cc1cccs1)c1ccccn1	none
O=[N+]([O-])c1ccc2c(c1)S(=O)c1ccccc1-2 (centres undefined)	none
CC(=O)c1ccc(OCC(O)CN2C(C)(C)CC(O)CC2(C)C)cc1 (centres undefined)	AmpC inh no det 3.98µM[single pt active]
COc1ccccc1NC(=O)N1CCN(c2ccc3nncn3n2)CC1	AmpC inh no det 4µM[single pt active]
Cc1ccc(-n2cnc3c(sc4nccc(N(C)C)c43)c2=O)cc1	Anthrax LT inh 6.3µM (no result: SmPrx2 inh)
CCOc1ccc(OCC)c(S(=O)(=O)NCc2ccc3c(c2)OCO3)c1	AmpC inh no det 4µM[single pt active]
COc1ccc2c(CC(=O)Nc3ccc(OC)c(NS(=O)(=O)c4ccc(F)cc4)c3)coc2c1	AmpC inh no det inconclusive, Anthrax LT inh 10µM
COC(=O)NC(CC(C)=O)c1ccc(F)cc1 (centres undefined)	none (no result: SmPrx2 inh, AmpC inh no det, AmpC inh det)
Clc1ccc(C(c2ccc(Cl)cc2)C(Cl)(Cl)Cl)cc1	AmpC inh no det inconclusive, Anthrax LT inh 6.3µM (no result: SmPrx2 inh)
O=C(CSc1nnc(-c2ccccc2F)o1)OCc1ccccc1	none
O=C(O)C(Sc1ccc(Cl)cc1)Sc1ccc(Cl)cc1	none
O=C(Nc1nc(-c2cc(Cl)sc2Cl)cs1)c1cccs1	AmpC inh no det 0.32µM, Anthrax LT inh inconclusive
CN(C)c1ccc(-c2ccc3ncnc(-n4ccnc4)c3c2)cc1	Anthrax LT inh 7.9µM
Cc1nc(NCc2ccccc2)c2nc(-c3ccccc3)n(C3CCN(Cc4ccccc4)C3)c2n1 (centres undefined)	Anthrax LT inh inconclusive (no result: SmPrx2 inh)
COc1cc2c(cc1OC)[C@@]13CCN4C=C5CCO[C@H]6CC(=O)N2[C@@H]1[C@@H]6[C@H]5C[C@H]43	none
Cc1ccc(-c2nc(CS(=O)CC(=O)NCc3ccccn3)c(C)o2)cc1 (centres undefined)	AmpC inh no det 4µM[single pt active]
N#C/C(=C\c1ccc(O)c(O)c1)C(=O)Nc1ccccc1	AmpC inh no det inconclusive, Anthrax LT inh 25.1µM
CC1CCN(C(=O)CN2C(=O)C(=O)c3ccccc32)CC1	AmpC inh no det 4µM[single pt active]
Cc1cccc(OCC(O)CN2C(C)(C)CC(O)CC2(C)C)c1C (centres undefined)	none
CCN1CCC[C@@H]1CNC(=O)c1c(O)c(Cl)cc(Cl)c1OC	none
COc1cccc(-n2c(Cc3cc(=O)[nH]c(=O)[nH]3)nnc2SCC(=O)N2CCCC2)c1	none
O=C(C1CCCN(S(=O)(=O)c2cccs2)C1)N1CCC(N2CCCCC2)CC1 (centres undefined)	AmpC inh no det 4µM[single pt active]
Cc1noc(NS(=O)(=O)c2ccc(NC(=O)CSc3ncccn3)cc2)c1C	SmPrx2 inh 6.8
COCCCNC(=O)c1cc2c(-c3ccc(Cl)cc3)nn(C)c2s1	none
Cc1ccc(NC(=O)c2c(-c3c(F)cccc3Cl)noc2C)cc1F	Anthrax LT inh 10µM (no result: SmPrx2 inh)
COc1ccc(N(CC(=O)O)N=O)cc1	none
Cc1onc(-c2c(F)cccc2Cl)c1C(=O)N[C@@H]1C(=O)N2[C@H]1SC(C)(C)[C@H]2C(=O)O	AmpC inh no det 0.025µM, Anthrax LT inh inconclusive, AmpC inh det 0.04µM

Source: PubChem BioAssay
